# Laboratory results reported in publication PMC5540273 (PLoS ONE, 2017).
# System: PRKG2
# Conditions: concentration: 1 μM,replicates: in singlicate; n = 1
# 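Further: KINOMEscan kinase panel screen.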
row,SMILES,%Inh [%]
1,Cn1ccc2ncnc(Oc3ccc(NC(=O)Nc4ccnc(C(F)(F)F)c4)c(Cl)c3)c21,9
2,Cc1ccc(CC(=O)N2CCc3cc(-c4cn(C)c5ncnc(N)c45)ccc32)cc1 [GSK2634758],12
3,CS(=O)(=O)c1cccc(CNc2nc(Nc3ccc4c(c3)[C@@H]3C[C@@H]4CNC3=O)ncc2C(F)(F)F)c1,0
4,CNC(=O)c1ccccc1Nc1nc(Nc2cccc(CS(C)(=O)=O)c2)ncc1C.O=CO [GSK1520489],8
5,Cn1ccc2ncnc(Oc3ccc(NC(=O)Nc4cccc(C(F)(F)F)c4)c(Cl)c3)c21,7
6,CN1CCN(CCNc2nc3cc(Oc4ccc(NC(=O)Nc5cc(C(F)(F)F)ccc5F)cc4)ccc3[nH]2)CC1.Cl.Cl [GW768504],0
7,O=C(NCC1CC1)c1ccc(-c2cc(C(=O)NC3CC3)ccc2F)cc1 [GW810445],0
8,N#Cc1cccc(C(=O)NC2CCN(c3ccnc(Nc4ccc(F)cc4)n3)C2)c1 (stereo not shown) [GSK1379708],0
9,FC(F)(F)c1cc(Br)cc(Nc2nccc(-c3cnn4ncccc34)n2)c1 [GW810578],0
10,Cc1ccn2nc(-c3ccc(F)cc3)c(-c3ccncc3)c2c1.Cl [GW457859],19
11,C[C@@H](Oc1cc(-n2cnc3cc(-c4cnn(C)c4)ccc32)sc1C(N)=O)c1ccccc1Cl [GSK580432],2
12,Cn1ccc2ncnc(Oc3ccc(NC(=O)Nc4cncc(C(F)(F)F)c4)c(Cl)c3)c21,0
13,CS(=O)(=O)Nc1ccc(-c2ccnc3[nH]ccc23)cc1 [GSK993273],77
14,O=C(Nc1n[nH]c2cc(-c3ccco3)ccc12)C1CC1 [SB-737447],0
15,OCCn1cc(-c2cnc3nnn(Cc4ccc5ncccc5c4)c3n2)cn1,0
16,Cc1ccc(Nc2ccnc(Nc3ccc4c(c3)CS(=O)(=O)C4)n2)cc1O.Cl [GW579362],0
17,Cn1ccc2ncnc(Oc3ccc(NC(=O)Nc4cccc(C(F)(F)F)c4)c(F)c3)c21,17
18,CCOC(=O)N1CCC(n2cnc(-c3ccc(F)cc3)c2-c2ccnc(N)n2)CC1 [SB-219952],26
19,CCn1c(-c2nonc2N)nc2cncc(Br)c21 [SB-738004],92.1

row,SMILES,%Inh [%]
1,Cl.c1ccc(Oc2ccc(Nc3ccnc4cc(-c5ccc(CN6CCNCC6)o5)ccc34)cc2)nc1 [GW567142],0
2,COc1cccc(C2=C(Nc3cccc(Cl)c3)C(=O)NC2=O)c1 [SB-341556],11
3,CS(=O)c1ccc(-c2coc3ccc(-c4n[nH]c(=O)o4)cc23)cc1 (stereo not shown),0
4,COC(=O)Nc1nc2cc(Oc3ccc(NC(=O)Nc4cc(C(F)(F)F)ccc4Cl)cc3)ccc2[nH]1.Cl [GW697465],0
5,Cn1cc(-c2cccc3c(N)c(C(N)=O)nnc23)cn1,11
6,C[C@@H]1CCN(C(=O)N2CCCC2)C[C@@H]1N(C)c1ncnc2[nH]ccc12,13
7,Cc1ccc2c(-c3ccnc(Nc4ccc(C(F)(F)F)cc4)n3)cnn2n1 [GW819776],0
8,C[C@@H](Oc1cc(-n2cnc3cc(-c4ccncc4)ccc32)sc1C(N)=O)c1ccccc1Cl [GSK479719],2
9,CCNCC(Cc1ccccc1)NC(=O)c1cc(Br)c(-c2ccnc3[nH]ccc23)s1.Cl.Cl (stereo not shown) [GSK1383280],99
10,Cc1nnc(-c2ccc3occ(-c4ccc(S(C)=O)cc4)c3n2)o1 (stereo not shown),0
11,COc1cc2nccc(Nc3ccc(Oc4ccccc4)cc3)c2cc1OC.Cl [GI261656],0
12,COc1cccc(OC)c1C(=O)Nc1cccc(-c2nn3ccccc3c2-c2ccnc(Nc3cccc(F)c3)n2)c1 [GSK361065],0
13,COc1cc(Nc2nccc(N3CCC(NC(=O)c4cccc(C#N)c4)C3)n2)cc(OC)c1OC (stereo not shown) [GSK1379751],0
14,O=C(Nc1cccc(C(F)(F)F)c1)c1cccc(Oc2ccc3nccn3n2)c1,1
15,CC(C)c1nc(-c2cccc(NS(=O)(=O)c3ccccc3)c2)c(-c2ccnc(Nc3ccc4c(c3)CN(C)CC4)n2)s1 [GSK1649598],0
16,CN1CCN(CCCNc2nccc(-c3c(-c4ccc(F)cc4)nn4cc(C(N)=O)ccc34)n2)CC1 [GW622475],0
17,CC(=O)c1c(-c2ccncc2)[nH]c(-c2ccncc2)c1C [GW493036],73
18,COC(=O)c1cccc(NC(=O)NC2CCN(c3ccnc(NCc4ccc(F)cc4)n3)CC2)c1 [GSK1379860],0
